Data as given in the supplement of paper PMC11732987, “Enantioselective OTUD7B fragment discovery through chemoproteomics screening and high-throughput optimisation” (Communications Chemistry, 2025).

Key:
Test in all cases: log2 ratio of Biotin-Ahx-Ub-VS probe labelling (fragment/DMSO); higher = less target engagement (more negative = stronger competition), active = hit call of the paper (q ≤ 0.05, log2 ratio ≤ -1)
Conditions in all cases: compound concentration: 200 uM; treatment time: 3 h
USP34 = USP34 (UniProt Q70CQ2)
Summary of the method: (§1)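 Average log2 ratios of fragment over vehicle were obtained by unpaired t-test from global-median-normalised Spectronaut label-free quantities. Proteins with ≥2 unique peptides were included. HEK293T lysate (495 µg per sample) was treated in triplicate with fragment at 200 µM or vehicle for 3 h, then with Biotin-Ahx-Ub-VS at 0.5 µM final for 1 h, and labelled DUBs were NeutrAvidin-enriched and run by diaPASEF LC-MS/MS.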

USP36 = molecular target: T1, USP36 (UniProt Q9P275)
T1 sequence (whole entry): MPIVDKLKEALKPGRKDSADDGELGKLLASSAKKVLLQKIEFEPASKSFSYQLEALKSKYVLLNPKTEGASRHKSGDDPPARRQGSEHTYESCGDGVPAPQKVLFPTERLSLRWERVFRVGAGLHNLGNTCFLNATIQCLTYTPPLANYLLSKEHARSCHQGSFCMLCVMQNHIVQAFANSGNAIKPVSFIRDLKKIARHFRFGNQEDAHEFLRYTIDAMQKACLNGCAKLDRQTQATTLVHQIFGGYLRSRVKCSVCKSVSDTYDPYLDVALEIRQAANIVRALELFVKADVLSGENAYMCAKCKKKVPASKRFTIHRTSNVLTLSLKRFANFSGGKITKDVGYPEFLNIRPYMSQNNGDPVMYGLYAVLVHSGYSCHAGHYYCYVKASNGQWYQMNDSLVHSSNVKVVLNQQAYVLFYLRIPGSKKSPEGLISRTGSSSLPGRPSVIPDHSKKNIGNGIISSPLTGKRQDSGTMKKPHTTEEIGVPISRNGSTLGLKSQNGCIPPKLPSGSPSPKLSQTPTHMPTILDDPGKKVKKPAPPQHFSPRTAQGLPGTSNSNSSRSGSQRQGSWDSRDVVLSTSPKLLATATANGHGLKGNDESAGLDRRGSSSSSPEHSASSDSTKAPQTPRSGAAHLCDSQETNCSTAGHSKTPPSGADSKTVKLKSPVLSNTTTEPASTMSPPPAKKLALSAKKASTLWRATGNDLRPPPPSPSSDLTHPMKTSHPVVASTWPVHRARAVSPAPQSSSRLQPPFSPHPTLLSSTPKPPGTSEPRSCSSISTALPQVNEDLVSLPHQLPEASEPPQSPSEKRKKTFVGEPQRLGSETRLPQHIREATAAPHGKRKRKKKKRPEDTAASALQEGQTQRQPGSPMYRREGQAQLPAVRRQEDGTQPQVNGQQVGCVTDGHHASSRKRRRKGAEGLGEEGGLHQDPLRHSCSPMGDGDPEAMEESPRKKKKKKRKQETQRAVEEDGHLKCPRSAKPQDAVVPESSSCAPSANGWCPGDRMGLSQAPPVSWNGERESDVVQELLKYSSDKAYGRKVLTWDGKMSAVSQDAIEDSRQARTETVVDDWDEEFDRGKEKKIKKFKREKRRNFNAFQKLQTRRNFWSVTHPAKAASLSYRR
Summary of the method: as §1

USP38 = molecular target: T2, USP38 (UniProt Q8NB14)
T2 sequence (whole entry): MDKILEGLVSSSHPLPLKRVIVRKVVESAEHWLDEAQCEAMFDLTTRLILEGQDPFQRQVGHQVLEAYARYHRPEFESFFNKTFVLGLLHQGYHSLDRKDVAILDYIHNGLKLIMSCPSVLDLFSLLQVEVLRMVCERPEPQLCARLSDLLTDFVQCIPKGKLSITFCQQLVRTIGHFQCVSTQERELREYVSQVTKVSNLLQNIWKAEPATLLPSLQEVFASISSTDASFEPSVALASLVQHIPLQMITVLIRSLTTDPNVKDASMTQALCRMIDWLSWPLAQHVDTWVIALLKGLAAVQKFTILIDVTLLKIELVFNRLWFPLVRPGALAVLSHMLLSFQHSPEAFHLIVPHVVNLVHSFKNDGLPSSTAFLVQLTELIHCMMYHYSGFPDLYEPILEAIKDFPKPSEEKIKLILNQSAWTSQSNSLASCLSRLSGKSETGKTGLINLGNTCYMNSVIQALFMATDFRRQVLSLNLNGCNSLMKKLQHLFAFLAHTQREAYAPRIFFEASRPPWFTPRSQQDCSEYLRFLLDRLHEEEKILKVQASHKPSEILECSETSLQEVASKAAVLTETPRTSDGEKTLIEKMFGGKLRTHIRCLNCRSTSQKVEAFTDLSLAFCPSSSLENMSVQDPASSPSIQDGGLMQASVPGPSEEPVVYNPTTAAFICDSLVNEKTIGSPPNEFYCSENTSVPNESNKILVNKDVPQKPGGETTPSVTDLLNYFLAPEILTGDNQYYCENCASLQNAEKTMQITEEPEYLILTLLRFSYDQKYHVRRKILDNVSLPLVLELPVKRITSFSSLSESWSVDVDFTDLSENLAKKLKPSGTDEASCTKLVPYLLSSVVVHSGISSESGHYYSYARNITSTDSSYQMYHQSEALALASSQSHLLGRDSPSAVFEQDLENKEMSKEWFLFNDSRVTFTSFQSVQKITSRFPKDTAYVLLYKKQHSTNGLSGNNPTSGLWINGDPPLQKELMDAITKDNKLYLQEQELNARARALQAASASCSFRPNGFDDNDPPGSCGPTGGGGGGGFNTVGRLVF
Summary of the method: as §1

USP39 = molecular target: T3, USP39 (UniProt Q53GS9)
T3 sequence (whole entry): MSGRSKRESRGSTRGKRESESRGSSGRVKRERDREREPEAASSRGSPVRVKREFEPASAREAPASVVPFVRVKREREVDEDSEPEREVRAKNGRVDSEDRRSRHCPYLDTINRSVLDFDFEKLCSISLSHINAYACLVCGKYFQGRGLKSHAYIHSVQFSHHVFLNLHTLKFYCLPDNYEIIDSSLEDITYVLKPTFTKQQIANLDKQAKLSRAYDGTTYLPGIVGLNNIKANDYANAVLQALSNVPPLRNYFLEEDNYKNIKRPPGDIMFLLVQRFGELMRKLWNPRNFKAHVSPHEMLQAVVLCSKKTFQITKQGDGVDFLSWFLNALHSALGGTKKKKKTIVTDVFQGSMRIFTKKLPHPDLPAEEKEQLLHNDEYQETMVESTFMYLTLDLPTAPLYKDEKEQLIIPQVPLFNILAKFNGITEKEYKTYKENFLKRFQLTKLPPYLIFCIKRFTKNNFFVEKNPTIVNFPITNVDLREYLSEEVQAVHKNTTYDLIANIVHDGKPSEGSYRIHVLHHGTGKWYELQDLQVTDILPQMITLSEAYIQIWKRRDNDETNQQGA
Summary of the method: as §1

USP4 = molecular target: T4, USP4 (UniProt Q13107)
T4 sequence (whole entry): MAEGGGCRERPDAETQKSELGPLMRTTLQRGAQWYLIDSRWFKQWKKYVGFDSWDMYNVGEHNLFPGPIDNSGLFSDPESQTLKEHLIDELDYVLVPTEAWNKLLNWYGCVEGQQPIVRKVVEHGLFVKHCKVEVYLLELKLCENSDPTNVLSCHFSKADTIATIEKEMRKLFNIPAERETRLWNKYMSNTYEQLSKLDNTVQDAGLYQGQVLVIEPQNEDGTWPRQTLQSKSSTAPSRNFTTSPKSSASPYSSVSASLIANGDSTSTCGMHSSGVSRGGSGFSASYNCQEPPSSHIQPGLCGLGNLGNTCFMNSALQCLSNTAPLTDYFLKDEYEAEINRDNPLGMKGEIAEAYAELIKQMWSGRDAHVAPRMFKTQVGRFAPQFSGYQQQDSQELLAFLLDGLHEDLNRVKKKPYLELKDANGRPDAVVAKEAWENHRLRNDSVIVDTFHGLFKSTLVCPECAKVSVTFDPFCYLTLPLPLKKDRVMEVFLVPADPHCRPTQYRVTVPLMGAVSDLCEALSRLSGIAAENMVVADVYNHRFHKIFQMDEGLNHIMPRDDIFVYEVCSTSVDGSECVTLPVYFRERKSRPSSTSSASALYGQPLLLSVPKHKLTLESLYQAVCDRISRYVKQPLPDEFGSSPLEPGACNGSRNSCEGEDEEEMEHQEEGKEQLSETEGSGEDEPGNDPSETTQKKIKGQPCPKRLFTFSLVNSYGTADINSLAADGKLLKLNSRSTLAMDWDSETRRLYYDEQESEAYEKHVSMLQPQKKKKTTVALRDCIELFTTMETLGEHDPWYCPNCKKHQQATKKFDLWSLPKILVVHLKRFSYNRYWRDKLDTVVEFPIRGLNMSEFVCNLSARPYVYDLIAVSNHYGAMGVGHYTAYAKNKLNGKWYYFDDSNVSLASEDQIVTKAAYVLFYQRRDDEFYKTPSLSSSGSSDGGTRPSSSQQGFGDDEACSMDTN
Summary of the method: as §1

Measured: log2 ratio of Biotin-Ahx-Ub-VS probe labelling

Sequence of USP34 (Q70CQ2 whole entry, the tested form may be a part): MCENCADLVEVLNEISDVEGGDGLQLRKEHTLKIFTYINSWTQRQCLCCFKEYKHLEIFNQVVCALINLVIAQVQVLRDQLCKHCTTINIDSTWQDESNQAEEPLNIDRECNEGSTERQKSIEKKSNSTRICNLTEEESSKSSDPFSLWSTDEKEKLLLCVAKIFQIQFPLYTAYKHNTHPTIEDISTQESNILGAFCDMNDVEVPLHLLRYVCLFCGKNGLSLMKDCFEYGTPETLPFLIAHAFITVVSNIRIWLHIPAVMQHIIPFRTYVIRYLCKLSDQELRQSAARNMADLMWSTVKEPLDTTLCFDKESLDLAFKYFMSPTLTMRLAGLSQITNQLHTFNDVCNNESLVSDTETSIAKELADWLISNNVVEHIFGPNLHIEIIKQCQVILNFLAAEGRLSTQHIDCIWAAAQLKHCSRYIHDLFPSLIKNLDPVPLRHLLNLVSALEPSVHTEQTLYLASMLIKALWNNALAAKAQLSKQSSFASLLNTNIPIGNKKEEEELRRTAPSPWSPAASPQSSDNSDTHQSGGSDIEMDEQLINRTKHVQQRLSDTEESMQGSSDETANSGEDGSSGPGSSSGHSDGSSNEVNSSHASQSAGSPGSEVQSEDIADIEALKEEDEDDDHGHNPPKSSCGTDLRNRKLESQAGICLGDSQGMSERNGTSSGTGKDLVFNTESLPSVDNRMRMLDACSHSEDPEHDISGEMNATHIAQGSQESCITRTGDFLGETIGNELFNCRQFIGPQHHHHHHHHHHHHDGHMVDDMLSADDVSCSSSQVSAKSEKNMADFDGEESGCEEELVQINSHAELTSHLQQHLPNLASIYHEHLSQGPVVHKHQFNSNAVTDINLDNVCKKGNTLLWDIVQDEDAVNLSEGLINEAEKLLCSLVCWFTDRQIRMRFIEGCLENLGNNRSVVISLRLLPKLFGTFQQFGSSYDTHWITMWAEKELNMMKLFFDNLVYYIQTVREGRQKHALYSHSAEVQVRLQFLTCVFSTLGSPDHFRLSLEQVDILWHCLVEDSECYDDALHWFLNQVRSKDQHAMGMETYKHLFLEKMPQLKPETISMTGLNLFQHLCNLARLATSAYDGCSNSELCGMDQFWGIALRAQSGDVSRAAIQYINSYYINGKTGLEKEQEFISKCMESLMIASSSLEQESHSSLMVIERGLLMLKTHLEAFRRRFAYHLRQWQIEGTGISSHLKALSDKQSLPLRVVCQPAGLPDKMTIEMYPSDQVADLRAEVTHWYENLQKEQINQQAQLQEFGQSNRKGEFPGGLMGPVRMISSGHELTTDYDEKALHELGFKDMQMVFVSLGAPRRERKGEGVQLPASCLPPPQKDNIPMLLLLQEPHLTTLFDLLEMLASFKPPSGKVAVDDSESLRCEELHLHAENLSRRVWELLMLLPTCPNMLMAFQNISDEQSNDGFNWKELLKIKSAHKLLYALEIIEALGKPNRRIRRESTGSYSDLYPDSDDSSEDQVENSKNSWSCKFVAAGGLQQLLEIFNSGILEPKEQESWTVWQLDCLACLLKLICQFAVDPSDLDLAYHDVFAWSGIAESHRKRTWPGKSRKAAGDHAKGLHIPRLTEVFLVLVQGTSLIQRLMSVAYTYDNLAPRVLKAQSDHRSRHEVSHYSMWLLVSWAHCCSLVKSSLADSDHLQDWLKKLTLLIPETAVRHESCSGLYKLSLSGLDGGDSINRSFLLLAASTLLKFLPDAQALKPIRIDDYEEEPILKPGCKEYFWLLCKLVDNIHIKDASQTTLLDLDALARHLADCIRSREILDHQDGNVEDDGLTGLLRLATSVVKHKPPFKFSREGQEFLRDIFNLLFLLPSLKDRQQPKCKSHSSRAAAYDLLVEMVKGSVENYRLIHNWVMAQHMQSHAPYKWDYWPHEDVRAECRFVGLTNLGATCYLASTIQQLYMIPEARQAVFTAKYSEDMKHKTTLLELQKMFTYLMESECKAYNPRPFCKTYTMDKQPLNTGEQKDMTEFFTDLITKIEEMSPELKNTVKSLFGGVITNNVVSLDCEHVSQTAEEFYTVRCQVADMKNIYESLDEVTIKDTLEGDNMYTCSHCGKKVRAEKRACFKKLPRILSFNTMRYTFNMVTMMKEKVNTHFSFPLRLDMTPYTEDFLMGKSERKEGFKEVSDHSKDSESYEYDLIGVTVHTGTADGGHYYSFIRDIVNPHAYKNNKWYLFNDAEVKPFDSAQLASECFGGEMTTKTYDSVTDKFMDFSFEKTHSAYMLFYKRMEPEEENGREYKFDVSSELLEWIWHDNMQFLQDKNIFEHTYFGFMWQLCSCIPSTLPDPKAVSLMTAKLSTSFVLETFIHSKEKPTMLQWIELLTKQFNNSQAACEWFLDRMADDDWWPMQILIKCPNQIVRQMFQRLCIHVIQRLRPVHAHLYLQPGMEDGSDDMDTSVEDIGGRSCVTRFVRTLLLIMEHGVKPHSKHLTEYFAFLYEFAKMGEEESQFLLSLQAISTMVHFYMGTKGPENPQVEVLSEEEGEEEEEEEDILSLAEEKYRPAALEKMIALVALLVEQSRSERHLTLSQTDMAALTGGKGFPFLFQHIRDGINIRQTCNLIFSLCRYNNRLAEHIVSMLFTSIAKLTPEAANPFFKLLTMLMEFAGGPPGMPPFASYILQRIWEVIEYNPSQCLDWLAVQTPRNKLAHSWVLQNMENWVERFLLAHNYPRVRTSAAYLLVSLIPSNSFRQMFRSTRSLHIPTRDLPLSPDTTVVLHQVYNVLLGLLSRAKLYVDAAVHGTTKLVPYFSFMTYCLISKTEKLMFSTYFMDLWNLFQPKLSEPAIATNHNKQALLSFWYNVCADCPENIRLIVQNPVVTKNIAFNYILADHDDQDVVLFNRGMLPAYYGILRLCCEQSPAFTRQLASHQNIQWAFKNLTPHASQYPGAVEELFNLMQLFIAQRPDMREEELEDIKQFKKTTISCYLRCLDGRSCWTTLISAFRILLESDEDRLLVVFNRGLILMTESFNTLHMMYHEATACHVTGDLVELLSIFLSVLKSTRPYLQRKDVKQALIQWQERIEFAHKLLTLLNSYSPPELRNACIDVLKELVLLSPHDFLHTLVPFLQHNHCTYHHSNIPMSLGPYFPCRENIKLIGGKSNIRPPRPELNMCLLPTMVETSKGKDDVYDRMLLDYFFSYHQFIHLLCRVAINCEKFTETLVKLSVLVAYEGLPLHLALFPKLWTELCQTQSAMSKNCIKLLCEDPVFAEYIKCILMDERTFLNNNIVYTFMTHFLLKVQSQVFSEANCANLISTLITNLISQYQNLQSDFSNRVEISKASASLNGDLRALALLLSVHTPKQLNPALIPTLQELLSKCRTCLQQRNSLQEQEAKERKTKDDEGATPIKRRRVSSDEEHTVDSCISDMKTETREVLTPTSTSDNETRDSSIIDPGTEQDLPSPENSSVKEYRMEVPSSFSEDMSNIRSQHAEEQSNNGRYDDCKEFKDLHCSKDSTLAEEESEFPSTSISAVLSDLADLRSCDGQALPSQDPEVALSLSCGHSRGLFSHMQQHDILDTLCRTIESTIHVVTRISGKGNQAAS

Cc1ccc(CNC(=O)CCl)nc1C.Cl
inactive: USP34 -0.103 | USP36 0.158 | USP38 0.0543 | USP39 0.0861 | USP4 0.0382
